Screening data deposited in PubChem BioAssay by National Center for Advancing Translational Sciences (NCATS).
PKM2 activator: qHTS Assay for Activators of Human Muscle isoform 2 Pyruvate Kinase. Potency, µM (series often up to 57.5 µM), without a hit: at the top dose activation, hits mostly activators. hit rate 0.34% among 260,000. purified PKM2, Kinase-Glo ATP luminescence, activation; response scale: 0% is enzyme alone, no compound; also: nearly all actives have a fitted effect of over 55% in size
Target sequence (P14618 whole entry, looked up, canonical isoform): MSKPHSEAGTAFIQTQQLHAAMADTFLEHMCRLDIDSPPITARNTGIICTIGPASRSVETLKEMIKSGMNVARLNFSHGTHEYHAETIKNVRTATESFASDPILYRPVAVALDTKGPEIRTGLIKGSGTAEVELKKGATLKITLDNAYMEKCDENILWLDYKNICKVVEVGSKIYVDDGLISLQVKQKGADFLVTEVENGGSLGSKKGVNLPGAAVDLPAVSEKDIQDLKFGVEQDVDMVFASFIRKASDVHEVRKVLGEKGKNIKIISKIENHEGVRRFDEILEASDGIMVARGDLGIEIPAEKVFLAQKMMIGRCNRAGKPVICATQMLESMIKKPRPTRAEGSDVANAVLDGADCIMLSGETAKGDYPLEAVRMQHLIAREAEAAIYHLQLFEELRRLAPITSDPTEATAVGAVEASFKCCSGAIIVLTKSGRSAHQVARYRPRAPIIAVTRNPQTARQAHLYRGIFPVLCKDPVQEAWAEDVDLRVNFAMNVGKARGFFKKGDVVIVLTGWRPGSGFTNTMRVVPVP
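Purified hPK-M2 (>95% pure) converted ADP (0.1 mM final) to ATP with 0.5 mM PEP in 50 mM imidazole pH7.2, KCl, MgCl2, Tween 20, BSA; 1 h at room temperature. ATP detected by Kinase-Glo luminescence.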
APE1 inh: qHTS Assay for Inhibitors of the Human Apurinic/apyrimidinic Endonuclease 1 (APE1) | recombinant APE1, TAMRA/BHQ-2 abasic DNA cleavage fluorescence | Potency, µM (series often up to 65.8 µM), without a hit: at the top dose activity change, negative = inhibition, most hits filed as inhibitors | hit rate 0.35% among 350,000 | DNA repair nuclease/redox regulator APEX1 (Homo sapiens), P27695 | AID 2517, 2012;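 also: plate controls were vehicle for no effect and reference inhibitor for full effect; nearly all actives have a fitted effect of over 55% in size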
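Compound pre-exposure to 0.75 nM APE1, 15 min at ambient temperature. Reaction initiated with 50 nM TAMRA/BHQ-2 THF substrate, read immediately in kinetic mode, 525 nm excitation, 598 nm emission.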
KDM4E inh: qHTS Assay for Inhibitors of Human Jumonji Domain Containing 2E (JMJD2E) | AID 2147, 2009 | JMJD2E catalytic domain, FDH-coupled NADH fluorescence (FDH is formaldehyde dehydrogenase) | Potency, µM (doses to about 57.1 µM), without a hit: at the highest dose activity change, negative = inhibition, actives largely listed as inhibitors | hit rate 1.6% among 230,000 | Lysine-specific demethylase 4E (Homo sapiens), B2RXH2; active = well fitted inhibition curve with a large enough effect, not every such curve was filed as active; inconclusive = small, poorly fitted or top-dose-only effect, or another doubt; inactive = no such curve, though single readings can be large or run the other way;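 also: 0% = wells with enzyme and -100% = buffer wells without enzyme; nearly all actives have a fitted effect of over 50% in size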
RECQ1 inh-1: qHTS Assay for Inhibitors of RecQ-Like Dna Helicase 1 (RECQ1); ATP-dependent DNA helicase Q1 (Homo sapiens), P46063; RECQ1 DNA unwinding, red fluorescence kinetic read; Potency, µM (doses to about 57.3 µM), for the others: at the top dose activity, negative = inhibition, most hits filed as inhibitors; hit rate 0.54% among 240,000; AID 2549, 2010;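 also: plate controls were vehicle for no effect and no enzyme for full effect; nearly all actives have a fitted effect of over 30% in size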
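50 nM RECQ1T1 preincubated 15 min with compound in Tris pH 8.0 buffer with MgCl2, DTT, Tween-20 and 2.5 ug/ml poly(dI-dC); started with 200 nM TAMRA/BHQ-2 forked duplex and 2 mM ATP. Unwinding read as fluorescence (525/598 nm), two reads 2 h apart.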
BLM helicase inh: qHTS Assay for Inhibitors of Bloom's syndrome helicase (BLM); recombinant BLM DNA unwinding, fluorescence dequenching; RecQ-like DNA helicase BLM (Homo sapiens), P54132; AID 2528, 2010; hit rate 0.2% among 350,000; Potency, µM (series often up to 56.1 µM), inactives show top-dose activity change, negative = inhibition, hits mostly inhibitors;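 also: plate controls were vehicle for no effect and no enzyme for full effect; nearly all actives have a fitted effect of over 35% in size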
RECQ1 conf: Confirmation qHTS Assay for Inhibitors of RecQ-Like Dna Helicase 1 (RECQ1); shares compounds with RECQ1 inh-1; RECQ1 helicase DNA unwinding, fluorescence; Potency, µM (highest dose often 229 µM), without a hit: at the top dose activity change, negative = inhibition, most hits filed as inhibitors; hit rate 28% among 610; AID 2708, 2010; also: nearly all actives have a fitted effect of over 45% in size
RECQ1 ADP FP: Counterscreen for RECQ1 Inhibitors: ADP Fluorescence Polarization Displacement Assay; shares compounds with RECQ1 inh-1; ADP fluorescence polarization displacement counterscreen; Potency, µM (top dose mostly 228 µM), for inactives: at the top dose activity change, negative = inhibition, hits mostly inhibitors; hit rate 27% among 530; AID 2711, 2010; also: nearly all actives have a fitted effect of over 45% in size
RECQ1 inh-2: Confirmation qHTS Assay for Inhibitors of RecQ-Like Dna Helicase 1 (RECQ1) - Round 2 Cherry Picks; hit rate 15% among 1,100; Potency, µM (series often up to 119 µM), for inactives: at the top dose activity, negative = inhibition, hits mostly inhibitors; recombinant RECQ1 DNA unwinding, red fluorescence; shares compounds with RECQ1 inh-1; also: nearly all actives have a fitted effect of over 50% in size
* hit, by the source's call; i = inactive; ? = inconclusive; / = no result shown; ! = a repeat was not active; [ ] = remark or other dose. This is one part of a sample in which hits are shown more often than they occur. Unless noted, calls follow the shape of the dose curve; as a rule, active = well fitted curve in the direction sought with a large enough effect; inconclusive = small, poorly fitted or top-dose-only effect, or another doubt; inactive = no such curve, though single readings can be large; an effect the other way counts as inactive or inconclusive. Unless noted, % is scaled to controls: 0 for no effect and ±100 for the full control effect; potency is read from the fitted curve at half-maximal effect.

SMILES | PKM2 activator | APE1 inh | KDM4E inh | RECQ1 inh-1 | BLM helicase inh | RECQ1 conf | RECQ1 ADP FP | RECQ1 inh-2
Cc1ccc(-n2nc(-c3ccco3)cc2C(=O)O)c(C)c1 | 28µM* | ? | ? | 20µM* | -16% | / | / | ?
CCOc1ccc(C2=C(C(=O)CC)Sc3nncn3N2C(=O)CC)cc1 | / | / | / | / | -9% | / | / | /
Cc1[nH]c(=O)c(C(=O)/C=C/c2ccccc2F)c2c1CCCC2 | -1% | 13% | -8% | 32µM* | -7% | / | / | ?
Cc1cc(C)n2c(SCC(=O)Nc3c(C)n(C)n(-c4ccccc4)c3=O)nnc2n1 | -2% | -2% | -10% | -6% | -2% | 18% | 7% | /
O=C(O)c1ccccc1-c1oc2cc(O)ccc2c(=O)c1Oc1ccccc1 | / | -2% | ? | 0% | -1% | / | / | /
COc1ccc(N2CCN(C(=O)c3ccc4c(=O)n(CCc5ccc(OC)c(OC)c5)c(=O)[nH]c4c3)CC2)cc1 | 8% | 10% | 10% | -13% | -7% | 6% | ? | /
COc1ccc(N2CC(C(=O)Nc3ccc([N+](=O)[O-])cc3Br)CC2=O)cc1 (stereo not drawn) | 2% | -5% | / | / | -2% | / | / | /
CCN1C(=O)/C(=C2\SC(=S)N(CC3CCCO3)C2=O)c2ccccc21 (stereo not drawn) | -3% | -1% | 3% | -6% | -1% | / | / | /
COc1ccc(-n2c(Cc3cccn3C)nnc2SCC(=O)Nc2ccc(C(C)=O)cc2)cc1 | -4% | -9% | -20% | 22µM* | -7% | / | / | -4%
CCCCC/C=C/C=C1/C(=O)C=C[C@@H]1C/C=C\CCCC(=O)O | / | ? | -12% | 35µM*! | 70% | / | / | ?
O=C(CNS(=O)(=O)c1c(Cl)cccc1Cl)OCC(=O)c1ccc[nH]1 | 0% | 7% | 2% | ? | -26% | / | / | -23%
COc1cccc(-c2nnc3n2N=C(c2ccccc2OC)CS3)c1 | / | -2% | / | i | 5% | / | / | /
O=C(c1ccc2c(=O)n(CC3CCCO3)c(=S)[nH]c2c1)N1CCN(c2ccccc2)CC1 (stereo not drawn) | -1% | 6% | 0% | -2% | -4% | / | / | /
Cc1nn(-c2ccccc2)c2nc(-c3ccco3)cc(C(=O)O)c12 | 2% | ? | ? | 28µM* | 25% | / | / | -23%
COCc1cc(C)nc2c1C(=O)NC(c1ccc(F)cc1)N2Cc1ccccc1 (stereo not drawn) | / | / | / | / | -9% | / | / | /
CCn1cc(C(=O)OCC(=O)Nc2c(C)n(C)n(-c3ccccc3)c2=O)c(=O)c2ccc(C)nc21 | 0% | 0% | 2% | i | -1% | 11% | ? | /
O=C(c1cnccn1)N1CCC2(CC1)CCN(c1cccc(-c3ccccc3)c1)CC2 | / | -16% | / | -5% | -6% | / | / | /
COc1cc(C(C)=O)ccc1COc1ccc(C(=O)OCC(=O)NC2CCS(=O)(=O)C2)cc1OC (stereo not drawn) | -5% | -3% | 4% | 32µM* | 0% | / | / | -9%
CCCc1nnc(NC(=O)CSc2nnc3c4ccccc4n(CC)c3n2)s1 | / | / | / | / | 2% | / | / | /
COc1ccc(C(=O)N/N=C/c2ccc(N3CCOCC3)s2)cc1OC | / | -3% | / | / | / | / | / | /
O=c1cc(-c2ccc(O)cc2)oc2cc(OC3OC(CO)C(O)C(O)C3O)c(C3OC(CO)C(O)C(O)C3O)c(O)c12 (stereo not drawn) | / | 7% | / | -2% | 3% | / | / | /
COCCN1C=C2C(=O)C(C)(OC(=O)CCC(=O)OC)C(=O)C(Br)=C2C=C1c1ccc(OC)cc1 (stereo not drawn) | -6%[11.5 µM] | -4%[12.4 µM] | ? | 15%[11.5 µM] | -17%[12.4 µM] | / | / | /
O=C1S/C(=C\C=C\c2ccco2)C(=O)N1c1ccccc1 | 9% | 28µM* | ? | ? | -18% | / | / | -29%
COc1cc2cc3c4c(cc(OC)c(OC)c4c2cc1OC)CCN3C | / | ? | ? | 11µM* | 4µM* | ? | 69% | /
O=C(O)c1cc(-c2ccc(/C=C3/SC(=S)N(Cc4ccccc4)C3=O)o2)ccc1Cl | 0% | ? | 5% | 6.3µM* | -8% | ? | / | /
SMILES | PKM2 activator | APE1 inh | KDM4E inh | RECQ1 inh-1 | BLM helicase inh | RECQ1 conf | RECQ1 ADP FP | RECQ1 inh-2
CCOC(=O)c1ccc(NC(=O)CSc2nc(C)cc(=O)[nH]2)cc1 | 0% | -12% | -1% | ? | -20% | / | / | ?
CCN1CCOC(=O)C1CC(=O)Nc1cc(C)cc(C)c1 (stereo not drawn) | / | / | / | / | 1% | / | / | /
COCCn1c(N)c(C(=O)NCC2CCCO2)c2nc3ccccc3nc21 (stereo not drawn) | 1% | ? | ? | ? | ? | / | / | -10%
CN[C@@H](CCCN=C(N)N)C(=O)N[C@@H](CCCCN)C(=O)N1CCC[C@H]1C(=O)N[C@@H](Cc1c[nH]c2ccccc12)C(=O)N[C@H](C(=O)N[C@H](CC(C)C)C(=O)O)C(C)(C)C | / | 2% | / | 0% | -2% | / | / | /
O=C(Nc1ccccc1)N1CCC(c2nc(-c3ccc(S(=O)(=O)N4CCOCC4)cc3)no2)CC1 | -1% | -2% | 2% | i | -3% | 8% | -16% | /
O=C(CSc1nnc(-c2cccc([S+](=O)([O-])N3CCCC3)c2)n1-c1ccccc1)Nc1cccc(F)c1 | / | 40% | / | / | / | / | / | /
Cc1ccc(NC(=O)Cc2cc(C(=O)O)c3ccccc3n2)c(C)c1 | 0% | 0% | -16% | i | 0% | 11% | -1% | /
